Results filed as inconclusive are left out. Activity calls are given as the source filed them. Unless noted, calls come from the whole dose curve; as a rule, active = well fitted curve in the direction sought with a large enough effect; inconclusive = small, poorly fitted or top-dose-only effect, or another doubt; inactive = no such curve, though single readings can be large; an effect the other way counts as inactive or inconclusive.
Experiments:
[1] = target: Glucocorticoid receptor (Homo sapiens) (UniProt P04150); test: GR-GFP Redistribution (AID 450;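 active = compounds whose dose series gives a full or clear partial fitted curve of increased nuclear translocation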; note: potency is the fitted concentration of half-maximal effect); settings: U2OS GR-GFP nuclear translocation, laser cytometry, 2 h
[2] = target: Glucocorticoid receptor (Homo sapiens) (UniProt P04150); test: GR-EFC Redistribution (AID 451; calls by dose curve; note: potency is the fitted concentration of half-maximal effect); settings: CHO-K1 GR-EFC translocation, beta-gal luminescence, 2 h
Method in brief: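 CHO-K1 cells expressing nuclear EA and GR-ED fragments of b-gal; compounds titrated up to 46 uM final, 2 h at 37 C. GR nuclear translocation read as complemented b-gal luminescence after 1 h RT detection.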

[3] = target: Ubiquitin carboxyl-terminal hydrolase 1 (Homo sapiens) (UniProt O94782); test: Inhibitors of USP1/UAF1: Pilot qHTS (AID 504865); settings: purified USP1/UAF1, Ub-rhodamine cleavage fluorescence; series mostly up to 114 µM;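 note: rhodamine fluorescence freed from ubiquitin-rhodamine substrate followed over time; top concentration of the series differs between compounds; % is set by controls: 0 for no effect and ±100 for the full control effect; nearly all actives have a fitted effect of over 35% in size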
Method in brief: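 1nM USP1/UAF1 + cpd, 15 min RT; start w/ Ub-Rho 150nM final; kinetic FL 480/540 nm, 6 reads q60 s. Buffer 50mM HEPES pH 7.8, 0.5mM EDTA, 1mM TCEP, 0.01% Tween-20, 0.1 mg/ml BSA.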

[4] = target: DNA dC->dU-editing enzyme APOBEC-3G (Homo sapiens) (UniProt Q9HC16); test: qHTS for inhibitors of Vif-A3G interactions: Validation (AID 588379); settings: Vif-A3G protein interaction assay; series mostly up to 46.1 µM; note: 0% is about no effect
Method in brief: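 Yellow fluorescence (Ex 488, Em 500-530) of Vif-coexpressing HeLa A3G-eYFP cells, scanned by Acumen cytometer, reports blocked A3G degradation. Cells plated at 700/well overnight at 37 deg C before compound addition, then a further overnight compound incubation at 37 deg C.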

[5] = system: Zika virus NS2B-NS3 protease; test: Primary screen GU AMC qHTS for Zika virus inhibitors (AID 1347154); settings: Zika NS2B-NS3 unlinked protease, AMC fluorogenic substrate; series mostly up to 54.1 µM;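 note: 0% = no-inhibitor control and -100% = no-enzyme control; nearly all actives have a fitted effect of over 70% in size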
Method in brief: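 Unlinked Zika NS2B hydrophilic domain–NS3 protease complex at 25 nM in 10 mM Tris-HCl pH 8.0, 0.01% Tween 20, with an AMC peptide substrate. Fluorescence change (340/450 nm) over 15 min at room temperature, normalized to controls, fitted to 4-parameter Hill.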

[6] = Counterscreen qHTS for small molecule stabilizers of the endoplasmic reticulum resident proteome: GLuc-NoTag assay (AID 1508627); settings: Gaussia luciferase NoTag secretion counterscreen, luminescence, thapsigargin 100 nM for final 4 h; series mostly up to 76.4 µM; note: potency is the fitted concentration of half-maximal effect
Method in brief: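 Counterscreen line: SH-SY5Y-GLuc-NoTag. Seed, 5 h; compound, 19 h; thapsigargin 100 nM, 4 h; 37C/5% CO2. Readout: secreted GLuc luminescence, coelenterazine 0.07x final, no lysis.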

[7] = Cell Viability qHTS for small molecule stabilizers of the endoplasmic reticulum resident proteome (AID 1508629); settings: cell viability counter-screen, 100 nM thapsigargin for final 4 h;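 note: compound exposure about 46 h in total before the viability read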; note: potency is the fitted concentration of half-maximal effect;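 for max response: human SH-SY5Y neuroblastoma cells carrying the GLuc-SERCaMP reporter; % is set by controls: 0 for no effect and ±100 for the full control effect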
[8] = Primary qHTS for small molecule stabilizers of the endoplasmic reticulum resident proteome: Secreted ER Calcium Modulated Protein (SERCaMP) assay (AID 1508630); settings: SH-SY5Y GLuc-SERCaMP (Gaussia luciferase released on ER calcium loss) secretion, thapsigargin, luminescence; series mostly up to 38.4 µM; note: % is set by controls: 0 for no effect and ±100 for the full control effect
Method in brief: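 The SH-SY5Y reporter protocol was run at 3 concentrations up to 38.3 uM (primary) or 11 concentrations (follow-up): 16 h compound, 100 nM thapsigargin for 4 h, then extracellular luciferase luminescence.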

[9] = target: Mitogen-activated protein kinase 10 (Mus musculus) (UniProt Q61831); test: JNK3 AlphaScreen Assay (AID 530; active = well fitted curve in either direction with a large enough effect, not every such curve was filed as active;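 note: kinase came from lysate of stimulated human HepG2 cells; signal reports phosphorylation of biotinylated GST-cJun 1-79 at Ser73 with 10 µM ATP; % is set by controls: 0 for no effect and ±100 for the full control effect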); settings: JNK3 lysate, c-Jun phosphorylation; series mostly up to 57.1 µM
Method in brief: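 HepG2 lysate (IL-1b/TNFa pre-activated) + biotin-GST-cJun 1-79 + anti-pSer73 cJun; cpd titration, 15 min RT; ATP 10 uM start; Tris pH 7.6, MgCl2, DTT, vanadate; beads in EDTA buffer; AlphaScreen.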

[10] = target: 3',5'-cyclic-AMP phosphodiesterase 4B (Homo sapiens) (UniProt Q07343); test: qHTS Assay for Inhibitors of PDE-IV (AID 607; active = well fitted activation curve with a large enough effect in the main read-out, with a control signal flat, not every such curve was filed as active; note: % of control where 0% means no effect); settings: HEK293 ACTOne CNG channel cells, membrane potential fluorescence; series mostly up to 22.9 µM
Method in brief: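 Cell-based read-out of cAMP via a modified cyclic nucleotide-gated channel and membrane potential dye (535/590 nm) in HEK293 cells expressing PDE4 endogenously. Compounds tested up to 22.9 uM final; 100 uM RO 20-1724 reference.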

[11] = target: Cytochrome P450 1A2 (Homo sapiens) (UniProt P05177); test: p450-cyp1a2 (AID 410; calls by dose curve; note: potency is the fitted concentration of half-maximal effect); settings: recombinant CYP1A2, luciferin-ME demethylation, luminescence; series mostly up to 57 µM
Method in brief: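 Read-out is luminescence from luciferin produced by CYP1A2 demethylation of Luciferin-ME (100uM, at Km). Detection reagent stopped the 60 min NADPH-dependent reaction; signals were normalized to 57 uM furafylline.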

[12] = Confirmatory qHTS for small molecule stabilizers of the endoplasmic reticulum resident proteome: Secreted ER Calcium Modulated Protein (SERCaMP) assay (AID 1508628); settings: SERCaMP secreted luciferase ER calcium/proteostasis reporter; series mostly up to 76.3 µM; note: nearly all actives have a fitted effect of over 40% in size; note: potency is the fitted concentration of half-maximal effect
Method in brief: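 GLuc-SERCaMP-expressing SH-SY5Y cells, pretreated 16 h with compound, are challenged with thapsigargin to empty ER calcium stores; after 4 h, coelenterazine is added directly to the medium and luminescence is imaged.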

Glucocorticoid receptor (Homo sapiens), sequence (P04150 whole entry, looked up, the tested form may be a part): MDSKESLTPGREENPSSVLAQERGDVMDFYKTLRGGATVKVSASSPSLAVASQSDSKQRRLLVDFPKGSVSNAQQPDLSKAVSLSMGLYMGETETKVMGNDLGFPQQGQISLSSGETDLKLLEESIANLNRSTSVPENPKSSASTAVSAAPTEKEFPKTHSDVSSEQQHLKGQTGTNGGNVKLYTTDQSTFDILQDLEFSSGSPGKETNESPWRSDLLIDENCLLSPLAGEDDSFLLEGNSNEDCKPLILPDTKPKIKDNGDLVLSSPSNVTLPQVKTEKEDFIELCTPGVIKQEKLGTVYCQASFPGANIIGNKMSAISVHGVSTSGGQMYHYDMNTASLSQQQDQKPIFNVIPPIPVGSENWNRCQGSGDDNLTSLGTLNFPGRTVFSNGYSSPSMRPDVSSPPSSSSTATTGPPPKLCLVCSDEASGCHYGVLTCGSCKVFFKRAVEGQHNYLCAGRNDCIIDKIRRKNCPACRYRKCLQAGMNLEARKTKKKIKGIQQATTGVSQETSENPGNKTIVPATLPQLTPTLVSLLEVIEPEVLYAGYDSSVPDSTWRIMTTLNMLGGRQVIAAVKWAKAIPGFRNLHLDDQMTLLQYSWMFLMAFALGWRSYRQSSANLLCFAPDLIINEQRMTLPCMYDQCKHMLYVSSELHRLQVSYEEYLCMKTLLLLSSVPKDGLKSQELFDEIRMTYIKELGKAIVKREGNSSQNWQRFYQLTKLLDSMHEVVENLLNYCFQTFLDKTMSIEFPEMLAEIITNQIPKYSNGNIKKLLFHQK
DNA dC->dU-editing enzyme APOBEC-3G (Homo sapiens), sequence (Q9HC16 whole entry, looked up): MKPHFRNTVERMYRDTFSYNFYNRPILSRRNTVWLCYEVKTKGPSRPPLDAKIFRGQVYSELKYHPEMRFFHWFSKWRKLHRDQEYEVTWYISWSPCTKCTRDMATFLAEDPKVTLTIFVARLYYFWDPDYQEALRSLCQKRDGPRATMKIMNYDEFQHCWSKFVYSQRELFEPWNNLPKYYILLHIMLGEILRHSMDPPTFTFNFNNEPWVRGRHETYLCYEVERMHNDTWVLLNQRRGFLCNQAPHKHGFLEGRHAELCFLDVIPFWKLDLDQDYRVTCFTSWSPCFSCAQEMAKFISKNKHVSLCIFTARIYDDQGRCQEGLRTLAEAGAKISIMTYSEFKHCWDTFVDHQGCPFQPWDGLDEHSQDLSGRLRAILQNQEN
Ubiquitin carboxyl-terminal hydrolase 1 (Homo sapiens), sequence (O94782 whole entry, looked up): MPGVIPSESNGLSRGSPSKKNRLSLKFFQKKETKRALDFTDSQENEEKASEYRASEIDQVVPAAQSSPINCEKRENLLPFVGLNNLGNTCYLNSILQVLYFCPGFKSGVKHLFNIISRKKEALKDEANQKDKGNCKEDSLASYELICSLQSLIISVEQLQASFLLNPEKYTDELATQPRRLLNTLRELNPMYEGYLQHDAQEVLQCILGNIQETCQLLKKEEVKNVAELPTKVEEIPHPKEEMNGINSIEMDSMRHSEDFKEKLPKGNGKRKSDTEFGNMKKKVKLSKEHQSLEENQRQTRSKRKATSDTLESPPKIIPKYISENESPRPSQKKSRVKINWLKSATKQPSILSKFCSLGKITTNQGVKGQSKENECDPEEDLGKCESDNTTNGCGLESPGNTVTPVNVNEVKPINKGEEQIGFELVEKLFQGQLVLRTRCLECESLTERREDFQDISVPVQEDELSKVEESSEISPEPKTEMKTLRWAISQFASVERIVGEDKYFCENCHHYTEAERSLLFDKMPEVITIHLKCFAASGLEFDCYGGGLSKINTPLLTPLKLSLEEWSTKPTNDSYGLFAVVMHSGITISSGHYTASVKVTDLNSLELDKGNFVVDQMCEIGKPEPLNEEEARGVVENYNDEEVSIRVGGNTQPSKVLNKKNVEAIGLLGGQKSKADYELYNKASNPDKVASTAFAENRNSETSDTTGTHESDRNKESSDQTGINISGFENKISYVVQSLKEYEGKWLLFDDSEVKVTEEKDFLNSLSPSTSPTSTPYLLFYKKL
Cytochrome P450 1A2 (Homo sapiens), sequence (P05177 whole entry, looked up): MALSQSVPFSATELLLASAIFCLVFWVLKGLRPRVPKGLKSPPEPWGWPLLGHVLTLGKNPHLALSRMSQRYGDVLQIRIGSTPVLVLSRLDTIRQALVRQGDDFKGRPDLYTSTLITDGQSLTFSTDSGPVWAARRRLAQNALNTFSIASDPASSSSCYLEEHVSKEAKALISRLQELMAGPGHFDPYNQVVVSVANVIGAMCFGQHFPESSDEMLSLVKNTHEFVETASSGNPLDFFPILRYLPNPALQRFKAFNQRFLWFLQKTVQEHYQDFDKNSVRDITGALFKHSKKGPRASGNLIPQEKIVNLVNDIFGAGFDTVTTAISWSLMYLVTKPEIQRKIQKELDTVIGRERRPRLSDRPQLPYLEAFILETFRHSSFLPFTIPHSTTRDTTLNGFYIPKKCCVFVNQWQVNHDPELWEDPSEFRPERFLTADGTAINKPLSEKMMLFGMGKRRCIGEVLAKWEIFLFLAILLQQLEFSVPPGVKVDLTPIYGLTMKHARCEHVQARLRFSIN
3',5'-cyclic-AMP phosphodiesterase 4B (Homo sapiens), sequence (Q07343 whole entry, looked up): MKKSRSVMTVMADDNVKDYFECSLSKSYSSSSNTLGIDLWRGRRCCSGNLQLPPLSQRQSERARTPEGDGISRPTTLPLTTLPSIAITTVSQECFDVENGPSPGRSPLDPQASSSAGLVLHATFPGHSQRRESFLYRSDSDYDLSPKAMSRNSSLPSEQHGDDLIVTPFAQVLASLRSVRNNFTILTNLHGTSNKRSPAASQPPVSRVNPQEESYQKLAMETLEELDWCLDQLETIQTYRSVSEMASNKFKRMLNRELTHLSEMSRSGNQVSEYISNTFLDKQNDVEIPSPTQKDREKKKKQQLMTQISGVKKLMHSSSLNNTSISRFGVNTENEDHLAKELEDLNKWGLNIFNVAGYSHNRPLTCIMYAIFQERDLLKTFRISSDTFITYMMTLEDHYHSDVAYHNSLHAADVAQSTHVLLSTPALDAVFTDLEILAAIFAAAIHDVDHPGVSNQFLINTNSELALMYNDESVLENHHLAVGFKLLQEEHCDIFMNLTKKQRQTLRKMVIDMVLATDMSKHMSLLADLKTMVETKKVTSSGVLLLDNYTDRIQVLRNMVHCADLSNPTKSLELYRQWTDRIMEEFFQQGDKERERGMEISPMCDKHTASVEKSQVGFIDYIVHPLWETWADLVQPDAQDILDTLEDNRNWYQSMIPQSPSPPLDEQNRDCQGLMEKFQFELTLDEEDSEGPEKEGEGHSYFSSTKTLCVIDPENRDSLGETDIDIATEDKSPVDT

CN1[C@@H]2CC[C@H]1CC(OC(c1ccc(F)cc1)c1ccc(F)cc1)C2 (stereo not given in full)
active: Potency [6] 44.7 µM | Potency [7] 25.1 µM
inactive: Potency [1] > 46 µM | Potency [2] > 46 µM | Potency [3] | Potency [4] | Potency [5]

CC(=O)C1CCC2C3CCC4CC(C)(O)CCC4(C)C3CCC12C (stereo not given)
inactive: Potency [5] | Potency [8]

C=CCN1C[C@H](C)N([C@H](c2ccc(C(=O)N(CC)CC)cc2)c2cccc(O)c2)C[C@H]1C
inactive: Potency [1] > 46 µM | Potency [2] > 46 µM | outcome [9] | Potency [10] | Potency [3] | Potency [4] | Potency [5] | max response [7] 8.89%

CC(C)=CCCN1CCC(NC(=O)C(O)(c2ccccc2)C2CCCC2)CC1 (stereo not given)
inactive: Potency [5] | Potency [6] | max response [7] 3.9%

Clc1ccc(C2CC3CCC2N3)cn1 (stereo not given)
inactive: Potency [5] | Potency [8]

CC(=O)C1=C(O)[C@@H]2[C@@H]3c4c[nH]c5cccc(c45)C[C@@H]3C(C)(C)N2C1=O
active: Potency [11] 12.6 µM
inactive: Potency [1] > 46 µM | Potency [2] > 46 µM | outcome [9] | Potency [3] | Potency [4] | Potency [5] | Potency [6] | max response [7] -1.84% | Potency [8]

NCC(CC(=O)O)c1ccc(Cl)s1 (stereo not given)
inactive: Potency [5] | Potency [8]

C=CCN1CCC23c4c5ccc(O)c4OC2/C(=N/N=C2\CCC4(O)C6Cc7ccc(O)c8c7C4(CCN6CC=C)C2O8)CCC3(O)C1C5 (stereo not given)
inactive: Potency [5] | Potency [8]

Fc1ccc(C(OCCN2CCN(C/C=C/c3ccccc3)CC2)c2ccc(F)cc2)cc1
active: Potency [6] 44.7 µM | Potency [7] 20 µM
inactive: Potency [5]

CN(C(=O)Cc1ccc(Cl)c(Cl)c1)[C@H](CN1CCCC1)c1ccccc1
inactive: Potency [1] > 46 µM | Potency [2] > 46 µM | outcome [9] | Potency [4] | Potency [5] | Potency [12] | Potency [8]
active: Potency [11] 31.6 µM

C[C@H]1C[C@H](C)C(=O)[C@@H]([C@H](O)CC2CC(=O)NC(=O)C2)C1
inactive: outcome [9] | Potency [10] | Potency [4] | Potency [5]
active: Potency [6] 1.58 µM | Potency [12] 0.282 µM

CC(C)[C@]1(O)[C@@H](OC(=O)c2ccc[nH]2)[C@@]2(O)[C@@]3(C)C[C@]4(O)O[C@@]5([C@H](O)[C@@H](C)CC[C@]35O)[C@@]2(O)C41C
inactive: Potency [5] | Potency [6] | Potency [8]

O[C@@H]1CCCC[C@@H]1N1CCC(c2ccccc2)CC1
inactive: Potency [5] | Potency [8]

N[C@]1(C(=O)O)CC[C@@H](C(=O)O)C1 (racemic)
inactive: Potency [5] | Potency [8]

— PubChem BioAssay (NCATS)
